Experiment [1] can be described thus: NCI Yeast Anticancer Drug Screen. Data for the rad50 strain (AID 155).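 Note: 0% = growth of vehicle-only cultures of the same strain.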 The note with it: S. cerevisiae rad50 strain growth inhibition; at 50.0 µM; hits give high values. In a few lines:
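Genetically altered yeast (DNA repair pathway); compound treatment; growth inhibition vs vehicle ctrl.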

Experiment [2] is described as follows: NCI Yeast Anticancer Drug Screen. Data for the mec2-1 strain (AID 157). The note with it: S. cerevisiae mec2-1 strain, at 50.0 µM, hits give high values. Put shortly:
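Growth inhibition is read against vehicle-treated controls after compound exposure of the mec2-1 yeast strain, which is defective in DNA damage repair or cell cycle control.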

Experiment [3] can be described thus: NCI Yeast Anticancer Drug Screen. Data for the sgs1 mgt1 strain (AID 161).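 Note: 0% = growth of cultures given vehicle only.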 The note with it: S. cerevisiae sgs1 mgt1 strain, at 50.0 µM, hits give high values. In a few lines: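 This yeast growth screen uses a strain with defined DNA-repair lesions; compound-treated growth is compared with vehicle-treated growth.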
Experiment [4] in a line: NCI Yeast Anticancer Drug Screen. Data for the cln2 rad14 strain (AID 165).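 Note: 0% = growth equal to vehicle treated cultures.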 Particulars: S. cerevisiae cln2 rad14 strain, at 50.0 µM, hits give high values. Put shortly: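 Growth inhibition, relative to vehicle-treated controls, is the read-out. The test organism is a yeast strain with defined genetic alterations, cln2 rad14.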
Experiment [5] in a line: NCI Yeast Anticancer Drug Screen. Data for the bub3 strain (AID 167). Particulars: S. cerevisiae bub3 mutant strain, at 50.0 µM, hits give high values. Put shortly:
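Yeast carrying a defined mutation is treated with each compound, and growth is compared with that of vehicle-exposed cells to give inhibition.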

Experiment [6] can be described thus: NCI Yeast Anticancer Drug Screen. Data for the mlh1 rad18 strain (AID 175). The note with it: S. cerevisiae mlh1 rad18 strain growth inhibition; at 50.0 µM; hits give high values. Put shortly: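 Cells of a genetically altered yeast strain, deficient in DNA damage repair, were treated with compound. Their growth was then compared with that of vehicle-treated cultures to give inhibition.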

Compounds without any hit were thinned out: in the full panel of roughly 79,000, 15% have a hit. Values without a mark were called inactive. Active and inactive are the calls of the source. Cut-off read from the data, not from the text of the source: active = growth inhibition above about 70%; inactive = the rest. Where a SMILES comes first, the peptide text is derived from it. The star is where a group is joined. OtBu = CC(C)(C)O*

For the molecule `COc1cc(-c2oc3c(OC)c(OC)cc(O)c3c(=O)c2OC)ccc1O`, the growth inhibition in experiment [1] was 11.7%; in experiment [2], -8.1%; in experiment [3], -8.7%; in experiment [4], -5.3%; in experiment [5] it was -9.05%; in experiment [6] it was -0.05%.
Take `C1=C\CCCC/C=C/CC/1`: the growth inhibition in experiment [1] was 1.2%; in experiment [2], -4.75%; in experiment [3], -13.1%; in experiment [4], 5.3%; in experiment [5] it was 0.75%; in experiment [6], 10.7%.
`Cn1c(=O)c2[nH]c(C3CCCCCC3)nc2n(C)c1=O`: the growth inhibition in experiment [1] is 13.6%; in experiment [2], -9.7%; in experiment [3] it was -9.4%; in experiment [4], -4.1%; in experiment [5] it was 7.25%; in experiment [6], -1.8%.
For `CC(C)CC(NC(=O)C1CCCN1)C(=O)NC(CC(C)C)C(=O)OC(C)(C)C` (stereo not drawn) (H-Pro-Leu-Leu-OtBu; configuration not given here), the growth inhibition is 30.2% in experiment [1]; 26.6% in experiment [2]; 29.1% in experiment [3]; 19% in experiment [4]; -4.15% in experiment [5]; 30.9% in experiment [6].
Turning to `OC(c1ccccc1)(C1CCNCC1)C1CC1` (stereo not drawn), the growth inhibition in experiment [1] is 9.8%; in experiment [2], -10.4%; in experiment [3], -4%; in experiment [4] it was -20.4%; in experiment [5], -16.6%; in experiment [6] it was -6.45%.
Take `C/C(CC(=O)Nc1cccc([N+](=O)[O-])c1)=N\NC(=O)C[n+]1ccccc1`: the growth inhibition is 15.5% in experiment [1]; -16.9% in experiment [2]; -0.65% in experiment [3]; 19.1% in experiment [4]; 0.5% in experiment [5]; -3.35% in experiment [6].
As for `COc1ccc(N=Nc2sc(N)nc2-c2cccc([N+](=O)[O-])c2)cc1`, the growth inhibition was 5% in experiment [1]; 4.85% in experiment [2]; 10.1% in experiment [3]; -13.8% in experiment [4]; 8.6% in experiment [5]; 11.7% in experiment [6].
For `O=[N+]([O-])c1cccc(Cc2nncc3ccccc23)c1`, the growth inhibition in experiment [1] was 4.15%; in experiment [2], 35.9%; in experiment [3], 17.6%; in experiment [4], 0.05%; in experiment [5], 44.5%; in experiment [6] it was 17.7%.
For the molecule `CCOc1nc(=O)n(CC(=O)c2ccc(Cl)s2)cc1F`, the growth inhibition was 4.55% in experiment [1]; 17.4% in experiment [2]; -0.8% in experiment [3]; -7.8% in experiment [4]; 21.6% in experiment [5]; 19.6% in experiment [6].
For `CCC(c1ccc(CN(C)C)c(O)c1)C(CC)c1ccc(CN(C)C)c(O)c1` (stereo not drawn), the growth inhibition in experiment [1] was 5.7%; in experiment [2], 1.35%; in experiment [3], -11.4%; in experiment [4] it was -12.9%; in experiment [5], -2.55%; in experiment [6], 2.75%.
In the case of `CCC(C(CC(=O)c1ccccc1)c1ccccc1)[N+](=O)[O-]` (stereo not drawn), the growth inhibition was 9.7% in experiment [1]; -0.65% in experiment [2]; 0.6% in experiment [3]; -42.3% in experiment [4]; 10.2% in experiment [5]; -5.65% in experiment [6].
For the molecule `CC(=O)c1ccccc1`, the growth inhibition is 1.4% in experiment [1]; -12.9% in experiment [2]; -16.1% in experiment [3]; -5.7% in experiment [4]; -18.2% in experiment [5]; -23.8% in experiment [6].
In the case of `O=[N+]([O-])c1nccn1CCCl`, the growth inhibition in experiment [1] was 20.1%; in experiment [2], -3.75%; in experiment [3], 2.35%; in experiment [4], -26.1%; in experiment [5] it was -9.85%; in experiment [6], -1.7%.
As to `Cc1cccc(CNc2ccc(S(=O)(=O)c3ccc(NCc4cccc(C)n4)cc3)cc2)n1`, the growth inhibition is 4.7% in experiment [1]; 4.35% in experiment [2]; 9.75% in experiment [3]; -8.95% in experiment [4]; -5.95% in experiment [5]; 15.4% in experiment [6].
`CC1=CC(=N/S(=O)(=O)c2ccccc2)/C2CC(C)=C(C)CC2/C1=N\S(=O)(=O)c1ccccc1` (stereo not drawn): the growth inhibition in experiment [1] is 82.6% (active); in experiment [2], 78.6% (active); in experiment [3], 93% (active); in experiment [4] it was 56.6%; in experiment [5] it was 81.2% (active); in experiment [6], 85.3% (active).
Turning to `CN(C)CCSc1nc2ccccc2s1`, the growth inhibition in experiment [1] is 7.6%; in experiment [2], 6.55%; in experiment [3], 28.7%; in experiment [4], 13.3%; in experiment [5], -16.6%; in experiment [6], 31.1%.
With `Cc1cccc(C)c1NC(=O)N(Cc1ccccc1)Cc1ccccc1`, the growth inhibition in experiment [1] was 1.65%; in experiment [2] it was 15.2%; in experiment [3], 20.6%; in experiment [4], -2%; in experiment [5], 36.7%; in experiment [6], 30.6%.
`O=P1(O)c2ccccc2Oc2ccccc21`: the growth inhibition was -4% in experiment [1]; -2.2% in experiment [2]; 7.45% in experiment [3]; 2.9% in experiment [4]; -0.95% in experiment [5]; -44.5% in experiment [6].
`CCCCCOS(C)(=O)=O`: the growth inhibition in experiment [1] is -4.6%; in experiment [2], -14.2%; in experiment [3], 4.85%; in experiment [4], -36.5%; in experiment [5], 0.55%; in experiment [6] it was -20.1%.
Turning to `O=[N+]([O-])c1ccc(N/N=C/c2ccccn2)nc1`, the growth inhibition in experiment [1] is 8.1%; in experiment [2], -6.1%; in experiment [3], 10.1%; in experiment [4], -7.7%; in experiment [5], 6%; in experiment [6] it was 5.4%.
Take `CC(=O)C1(c2ccccc2)C(C)(C)C(C)(C)C(=O)C(C)(C)C1(C)C`: the growth inhibition in experiment [1] is 19.4%; in experiment [2], 7.55%; in experiment [3] it was 15.4%; in experiment [4], 16.9%; in experiment [5], 12.9%; in experiment [6], 21.6%.
For the molecule `CCCCCCCSC#N`, the growth inhibition is -7.6% in experiment [1]; 20.9% in experiment [2]; -1.9% in experiment [3]; -22.4% in experiment [4]; 9.75% in experiment [5]; 29.6% in experiment [6].
Regarding `CC(O)CCNc1nnc2c3ccccc3n(C)c2n1` (stereo not drawn), the growth inhibition in experiment [1] was 5.95%; in experiment [2], 0.65%; in experiment [3] it was 0.1%; in experiment [4], 44.2%; in experiment [5], 5.3%; in experiment [6], -16.2%.
Regarding `Cc1nc(C)c(N2CCN(CN)CC2)c(=O)[nH]1`, the growth inhibition in experiment [1] is -45.2%; in experiment [2] it was -32.8%; in experiment [3] it was -48%; in experiment [4], 30.6%; in experiment [5], 14.3%; in experiment [6] it was -72.3%.
Consider `CCC(CC)C(O)CCCN(C)C` (stereo not drawn), for which the growth inhibition in experiment [1] was 33.6%; in experiment [2] it was 21.8%; in experiment [3] it was 31.2%; in experiment [4], 12.8%; in experiment [5], 1.65%; in experiment [6] it was 24.1%.
As to `CC(C)(C)N(C/C=C/CN(Cc1ccccc1)Cc1ccccc1)C(C)(C)C`, the growth inhibition is 32.8% in experiment [1]; 16.2% in experiment [2]; 25.6% in experiment [3]; 10.8% in experiment [4]; 19.8% in experiment [5]; 22.7% in experiment [6].
For `O=C1CC=NC(=S)N1`, the growth inhibition in experiment [1] is -0.6%; in experiment [2], 7%; in experiment [3] it was 8.75%; in experiment [4] it was 7.95%; in experiment [5], -2.7%; in experiment [6], 28.4%.
On to `CC(=O)c1ccc(NC(=O)CSc2nc(C)nc3c2sc(=S)n3-c2ccccc2)cc1`, for which the growth inhibition in experiment [1] was -15.1%; in experiment [2], -10.8%; in experiment [3], -0.1%; in experiment [4], -24.1%; in experiment [5] it was -8.2%; in experiment [6], -22.1%.
Take `COc1cc(C2=C3C(=O)OCC3Cc3ccccc32)ccc1OCc1ccccc1` (stereo not drawn): the growth inhibition in experiment [1] is 18.9%; in experiment [2], -0.5%; in experiment [3] it was 7.5%; in experiment [4], 5.55%; in experiment [5], 11.1%; in experiment [6], 29.6%.
Take `COc1cc(Br)c(C=O)cc1OC`: the growth inhibition was 10.5% in experiment [1]; 22.9% in experiment [2]; 13.6% in experiment [3]; -16.1% in experiment [4]; 2.95% in experiment [5]; 5.5% in experiment [6].
For `COc1ccc(CC2c3cc(OC)c(OC)cc3C=CN2C)cc1OC` (stereo not drawn), the growth inhibition in experiment [1] was 20.8%; in experiment [2] it was 4.55%; in experiment [3], 24.1%; in experiment [4], 14.9%; in experiment [5] it was 35.6%; in experiment [6], 2.3%.
As to `CCOC(=O)OCCOCCOC(=O)OCC`, the growth inhibition is -2.25% in experiment [1]; -14.2% in experiment [2]; -30.8% in experiment [3]; 19.2% in experiment [4]; -2.65% in experiment [5]; 25.8% in experiment [6].
Turning to `O=C(CCN1CCOCC1)c1csc2ccccc12`, the growth inhibition is 27.6% in experiment [1]; 36.9% in experiment [2]; 12.9% in experiment [3]; 14.9% in experiment [4]; -5.35% in experiment [5]; 17.8% in experiment [6].
Take `O=S(Nc1ccc(Cl)cc1)c1ccccc1` (stereo not drawn): the growth inhibition in experiment [1] was 10%; in experiment [2], 10.9%; in experiment [3] it was 31.1%; in experiment [4] it was 4.1%; in experiment [5] it was 18.1%; in experiment [6], 2.3%.
`O=c1[nH]c2ccccc2c(O)c1/C=N/C(=S)NCc1ccccc1`: the growth inhibition was -23.1% in experiment [1]; -23.8% in experiment [2]; 3.95% in experiment [3]; 0.2% in experiment [4]; 0.7% in experiment [5]; -37.2% in experiment [6].
In the case of `Cc1ccc(S(=O)(=O)Oc2cccc(Br)c2)cc1`, the growth inhibition was 8.25% in experiment [1]; -1.25% in experiment [2]; 21.9% in experiment [3]; -17.4% in experiment [4]; -1.1% in experiment [5]; 7.55% in experiment [6].
Turning to `CC(O)(COS(=O)(=O)c1ccccc1)c1ccccc1` (stereo not drawn), the growth inhibition was -8.1% in experiment [1]; 0.7% in experiment [2]; -8.7% in experiment [3]; -14% in experiment [4]; 26.7% in experiment [5]; -8.4% in experiment [6].
In the case of `COC(=O)c1ccc(C(=O)c2ccccc2)cc1`, the growth inhibition in experiment [1] is -1.15%; in experiment [2] it was 9.15%; in experiment [3], 27.9%; in experiment [4] it was 5.55%; in experiment [5], 14.2%; in experiment [6], 7.7%.
